# Results from PubChem BioAssay (NCATS).
# Inconclusive results are not listed. Calls of active or inactive are those of the source. Unless noted, no rule for the calls is given here.
# Tests used:
# [1] = qHTS profiling of the MIPE4 collection as inhibitors of Plasmodium falciparum (3D7) proliferation (AID 743344);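 also: scaled between DMSO vehicle wells and 0.29 µM artemisinin as full inhibition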; settings: P. falciparum 3D7 in erythrocytes, SYBR Green DNA fluorescence, 72 h; at 28.5 µM unless noted
# How it was run: (§1)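 Parasite DNA was quantified by SYBR Green I fluorescence (ex 485, em 535 nm) after overnight lysis in saponin/Triton buffer at room temperature. Cultures at 0.3% parasitemia and 2.5% hematocrit were first exposed to compound for 72 h at 37 C; signals were normalised to artemisinin (0.29 uM) and vehicle wells.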
# [2] = qHTS profiling of the MIPE4 collection as inhibitors of Plasmodium falciparum (DD2) proliferation (AID 743345); settings: P. falciparum Dd2 in erythrocytes, SYBR Green DNA, 72 h; at 28.5 µM unless noted
# How it was run: as §1
# [3] = qHTS profiling of the MIPE4 collection as inhibitors of Plasmodium falciparum (DD2) proliferation (Rep 2) (AID 743346); settings: P. falciparum Dd2 in erythrocytes, SYBR Green DNA, 72 h; at 28.5 µM unless noted
# How it was run: as §1
# [4] = qHTS profiling of the MIPE4 collection as inhibitors of Plasmodium falciparum (HB3) proliferation (AID 743347);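 also: plate controls were DMSO vehicle wells for no effect and artemisinin wells for full effect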; settings: P. falciparum HB3 in erythrocytes, SYBR Green DNA, 72 h; at 28.5 µM unless noted
# How it was run: as §1
# [5] = High-throughput drug toxicity screening in the BPDCN cell line Gen2.2 (AID 1224824); settings: Gen2.2 BPDCN cells; at 45.8 µM (top of the series) unless noted;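 also: cells exposed to compounds for 48 h before reading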
# How it was run: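 Readout is ATP luminescence from Gen2.2 cells after two days of drug exposure in serum-containing medium at 37 °C. Values express percent activity, with vehicle defining full signal and 9.2 uM bortezomib defining zero.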
# [6] = High-throughput drug toxicity screening in the BPDCN cell line Cal-1 (AID 1224825); settings: Cal-1 BPDCN cell viability, qHTS; at 45.8 µM (top of the series) unless noted
# How it was run: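 Viability of the BPDCN line Cal-1 is measured as ATP-based luminescence (CellTiter-Glo) following 48 h incubation with compounds. Percent activity uses DMSO-treated wells as 100% and 9.2 uM bortezomib as 0%.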
# [7] = qHTS assay for measurement of the activity of small molecule inhibitors on Zika virus induced Caspase-3 activity in human iPSC derived neural progenitor cells (hNPCs) (AID 1224857; active = well fitted inhibition curve with a large enough effect; also: nearly all actives have a fitted effect of over 65% in size; also: potency is read from the fitted curve at half-maximal effect)
# How it was run: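 In medium with heparin 2 ug/ml and cyclopamine 2 uM, hNPCs (350 cells/well) received compound for one hour and then Zika virus at 2 FFU/cell; caspase activity was measured by Caspase-Glo 3/7 luminescence 6 h post-infection.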
# [8] = qHTS assay for measurement of the activity of small molecule inhibitors on Zika virus induced Caspase-3 activity in human astrocytoma cells (AID 1224859; active = well fitted inhibition curve with a large enough effect;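 also: plate controls were ZIKV-infected untreated cells for no effect and uninfected cells for full effect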)
# How it was run: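 A cell-based luminescent caspase-3/7 assay used SNB-19 cells infected with ZIKV (2 FFU/cell) for 6 h following 1 h compound pretreatment.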
# [9] = qHTS Screen of the MIPE 4.0 Collection Against Ewings Sarcoma (RDES) (AID 1259252; active = well fitted inhibition curve with a large enough effect; also: nearly all actives have a fitted effect of over 35% in size; also: potency is read from the fitted curve at half-maximal effect)
# How it was run: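 Here, cells in 5% FBS RPMI were exposed for two days (48 h) to compound dilutions added four hours after plating. ATP-based CellTiter-Glo luminescence measured viability, normalized to vehicle and no-cell blanks.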
structure (smiles),measurement,setting,value
COc1ccc2c(c1)c(C1=C(c3c[nH]c4ccccc34)C(=O)NC1=O)cn2CCCN(C)C,"parasite growth, % of DMSO control",[1],5.52%
same,"parasite growth remaining, % of DMSO control (lower = more inhibition)",[2],8.71%
same,"parasite growth, % of control (lower = inhibition)",[3],12.5%
same,"growth, % of control",[4],5.22%
same,"cell viability, % of control (lower = more cytotoxic)",[5],8.51%
same,viability (% of control),[6],8.47%
same,Potency,[7],inactive
same,Potency,[8],inactive
same,Potency,[9],0.0083 µM (active)
CC(C)c1onc(-c2c(Cl)cccc2Cl)c1COc1ccc(C=Cc2cccc(C(=O)O)c2)c(Cl)c1,"parasite growth, % of DMSO control",[1],60.6%
same,"parasite growth remaining, % of DMSO control (lower = more inhibition)",[2],94.1%
same,"parasite growth, % of control (lower = inhibition)",[3],53.3%
same,"growth, % of control",[4],67.3%
same,"cell viability, % of control (lower = more cytotoxic)",[5],76.8%
same,viability (% of control),[6],107%
same,Potency,[7],inactive
same,Potency,[8],inactive
same,Potency,[9],inactive
CC1(C)C(N(O)C(=O)Nc2ccc(Cl)cc2)N(c2ccc(Cl)cc2)C(=O)N1CC(=O)NN=CC=Cc1ccc([N+](=O)[O-])o1 (stereo unspecified),"parasite growth, % of DMSO control",[1],5.05%
same,"parasite growth remaining, % of DMSO control (lower = more inhibition)",[2],9.75%
same,"parasite growth, % of control (lower = inhibition)",[3],18.3%
same,"growth, % of control",[4],7.55%
same,"cell viability, % of control (lower = more cytotoxic)",[5],3.85%
same,viability (% of control),[6],2.85%
same,Potency,[7],inactive
same,Potency,[8],inactive
same,Potency,[9],26.4 µM (active)
CCOc1ccccc1N=Nc1c(C)[nH]n(-c2nc(-c3ccccc3)cs2)c1=O,"parasite growth, % of DMSO control",[1],92.5%
same,"parasite growth remaining, % of DMSO control (lower = more inhibition)",[2],102%
same,"parasite growth, % of control (lower = inhibition)",[3],82.1%
same,"growth, % of control",[4],87.1%
same,"cell viability, % of control (lower = more cytotoxic)",[5],97.4%
same,viability (% of control),[6],63.6%
same,Potency,[7],inactive
same,Potency,[8],inactive
same,Potency,[9],16.6 µM (active)
CN(C)CCOc1cc(-c2cn[nH]c2)ccc1NC(=O)C1COc2ccccc2O1 (stereo unspecified),"parasite growth, % of DMSO control",[1],29.9%
same,"parasite growth remaining, % of DMSO control (lower = more inhibition)",[2],61.4%
same,"parasite growth, % of control (lower = inhibition)",[3],32.4%
same,"growth, % of control",[4],38.6%
same,"cell viability, % of control (lower = more cytotoxic)",[5],73.4%
same,viability (% of control),[6],34.9%
same,Potency,[7],inactive
same,Potency,[8],inactive
same,Potency,[9],14.8 µM (active)
CCNC(=O)Nc1ccc(Oc2ncnc(N)c2C=NOC)cc1Cl,"parasite growth, % of DMSO control",[1],71.9%
same,"parasite growth remaining, % of DMSO control (lower = more inhibition)",[2],81.9%
same,"parasite growth, % of control (lower = inhibition)",[3],67%
same,"growth, % of control",[4],50.6%
same,"cell viability, % of control (lower = more cytotoxic)",[5],52.6%
same,viability (% of control),[6],17%
same,Potency,[7],inactive
same,Potency,[8],inactive
same,Potency,[9],8.33 µM (active)
O[C@@H](COc1cccc2ncccc12)CN1CCN(C2c3ccccc3[C@@H]3[C@H](c4ccccc42)C3(F)F)CC1 (stereo partly specified),"parasite growth, % of DMSO control",[1],47.1%
same,"parasite growth remaining, % of DMSO control (lower = more inhibition)",[2],65.6%
same,"parasite growth, % of control (lower = inhibition)",[3],54.1%
same,"growth, % of control",[4],63.5%
same,"cell viability, % of control (lower = more cytotoxic)",[5],4.83%
same,viability (% of control),[6],6.33%
same,Potency,[7],26.4 µM (active)
same,Potency,[8],inactive
same,Potency,[9],20.9 µM (active)
c1ccc(CNc2nc(N3CCOc4ccccc43)nc3c2CCCC3)cc1,"parasite growth remaining, % of DMSO control (lower = more inhibition)",[2],70.4%
same,"parasite growth, % of control (lower = inhibition)",[3],21.3%
same,"growth, % of control",[4],8.4%
same,"cell viability, % of control (lower = more cytotoxic)",[5],233%
same,viability (% of control),[6],95.6%
same,Potency,[7],inactive
same,Potency,[8],inactive
same,Potency,[9],inactive
CN(C)CCOc1ccc(C(=C(CCCl)c2ccccc2)c2ccccc2)cc1,"parasite growth, % of control (lower = inhibition)",[3],19.5%
same,"growth, % of control",[4],27%
same,"cell viability, % of control (lower = more cytotoxic)",[5],103%
same,viability (% of control),[6],111%
same,Potency,[7],inactive
same,Potency,[8],inactive
same,Potency,[9],1.66 µM (active)
CCOC(=O)N1CCN([N+]([O-])=NOc2cc(ON=[N+]([O-])N3CCN(C(=O)OCC)CC3)c([N+](=O)[O-])cc2[N+](=O)[O-])CC1,"parasite growth remaining, % of DMSO control (lower = more inhibition)",[2],45.7%
same,"parasite growth, % of control (lower = inhibition)",[3],49.8%
same,"growth, % of control",[4],48%
same,"cell viability, % of control (lower = more cytotoxic)",[5],87.7%
same,viability (% of control),[6],81.2%
same,Potency,[7],inactive
same,Potency,[8],inactive
same,Potency,[9],inactive
